# Screening data deposited in PubChem BioAssay by Center for Chemical Genomics, University of Michigan.
# Dicer inh: human Dicer pre-microRNA cleavage inhibition; Q9UPY3; cat-ELCCA pre-miR-21 Dicer processing, chemiluminescence; hits give high values; z-score at 25 µM; hit rate 6% among 47,000; in the data active = z-score above about 3, passing the limit was not always enough;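 note: plate controls were vehicle for no effect and no enzyme for full effect; higher signal means more uncleaved substrate so more Dicer inhibition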
# * = called active by the depositor. Shown is part of a subset that was picked to be rich in hits.
SMILES,Dicer inh
O=C(NC(=O)C1CCCCC1)c1ccccc1O,-1.8
C/C(Cc1ccccc1)=N\NC(=O)c1ccncc1,-0.68
COC(=O)C1=C(C)NC2=C(C(=O)CC(C)(C)C2)C1c1ccc(OCc2ccccc2)c(OC)c1 (stereo unspecified),-0.7
Cc1ccccc1-c1nc(NC(=O)CSc2nnc3ccccn23)ns1,3.5*
O=c1[nH]cnc2cc(-c3ccc(F)cc3)sc12,-2.4
N#Cc1c(=O)c2ccccc2n2c1[nH]c1ccccc12,-1.4
CCOc1ccc2c(c1)C(=O)c1cc(O)ccc1-2,1
Cc1ccc(-c2nc3cc(N)ccc3o2)cc1,4.7*
CSc1nc(C)nc(-c2cccc(CSc3ccccc3)c2)c1C#N,-0.22
CCOC(=O)N1CCC(NC(=O)c2cc(C)cc(C)c2)CC1,-0.17
COc1ccc(C2C(C(=O)c3ccco3)=C(O)C(=O)N2c2nnc(C)s2)cc1OC (stereo unspecified),0.56
Cc1ccc(S(=O)(=O)Nc2cc(C)c(O)c(Cl)c2)cc1,0.77
COC(=O)C1=C(O)CSC1=Nc1ccc(F)cc1,5.1*
Nc1cccc(NC(=O)c2ccccc2O)c1,5.9*
O=C(CCC(C(=O)O)N1C(=O)c2ccccc2C1=O)Nc1ccc2c(c1)COCO2 (stereo unspecified),-1.8
CCCn1c(=O)cc(N)n(-c2ccc(Cl)cc2)c1=O,5.1*
Cc1c(OCc2ccccc2F)ccc2c1OC(C)(C)CC2=O,-0.37
Cc1nnc(N2C(=O)C(=O)/C(=C(/O)c3ccc(F)cc3)C2c2cccc(Oc3ccccc3)c2)s1 (stereo unspecified),1.6
CCCSc1nnc2c(n1)OC(/C=C/c1ccc([N+](=O)[O-])o1)Nc1ccccc1-2 (stereo unspecified),3.5*
Cc1ccc(C(=O)Cn2c(C)[n+](C)c3ccccc32)cc1,-0.17
Oc1c(C(c2ccncc2)N2CCOCC2)cc(Cl)c2cccnc12 (stereo unspecified),-0.74
Cc1nn(-c2ccccc2)cc1/C=N/Nc1nc2ccccc2s1,2.2
COc1ccc(C2N=C(N)Nc3nc4ccccc4n32)c(OC)c1 (stereo unspecified),0.18
Cc1ccc(-c2nc(NC(=O)c3cccnc3Oc3ccccc3)sc2C)cc1Cl,2.1
O=C1CC(c2ccc3c(c2)OCO3)c2c(n[nH]c2-c2ccc(Cl)cc2)N1 (stereo unspecified),0.01
SMILES,Dicer inh
CC(C)C(=O)N(c1ccc2oc(=O)sc2c1)S(=O)(=O)c1ccccc1,2.6
CCOc1ccc(C2c3c(oc4ccccc4c3=O)C(=O)N2c2nnc(C(C)C)s2)cc1OCC (stereo unspecified),0.09
CCCCCCCCC(=O)Nc1nc2c(s1)CCc1ccccc1-2,-0.72
O=C(O)CCCN1C(=O)C(=O)/C(=C(\O)c2ccc(F)cc2)C1c1cccnc1 (stereo unspecified),0.01
c1ccc2c(OCc3nc4ccccc4[nH]3)cccc2c1,0.35
CC1=C(C(=O)Nc2ccccc2)C(c2ccco2)C(C#N)=C(SCC(=O)Nc2ccc(F)cc2)N1 (stereo unspecified),-1.1
CCOc1ccc(C2C(C(=O)OC(C)C)=C(C)NC3=C2C(=O)CC(c2ccc(OC)cc2)C3)cc1 (stereo unspecified),0.91
COc1cc(O)ccc1C1Nc2c(C)cccc2-c2cc(C)nn21 (stereo unspecified),3.8*
COc1ccc2cc(CCC(C)=O)ccc2c1,7
CCCS(=O)(=O)N1CCN(Cc2ccc(Br)cc2)CC1,2.4
CCOc1ccc(C2C(C(=O)OCCOC)=C(C)NC3=C2C(=O)CCC3)cc1OC (stereo unspecified),0.31
COc1ccc(C2C(C(=O)OC3CCCCC3)=C(C)NC3=C2C(=O)CC(C)(C)C3)cc1OC (stereo unspecified),-0.17
COc1ccc(C23CC4CC(CC(O)(C4)C2)C3)cc1,1.3
O=C1CC(c2cccc3ccccc23)Sc2nc(-c3ccccc3)nn21 (stereo unspecified),4.4*
O=c1oc(Nc2ccccc2)nc2ccccc12,3.6*
Cc1ccc(S(=O)(=O)Nc2ccc3oc4ncccc4c(=O)c3c2)cc1,18
CC(CNc1ccc(C(F)(F)F)cc1[N+](=O)[O-])OC(=O)c1cc2ccccc2oc1=O (stereo unspecified),0.24
CCc1sc(-c2c(C#N)c(N)nc3c2CCCC3)cc1Br,0.48
O=c1oc(-c2ccccc2)nc2sc3c(c12)CCCC3,0.54
COc1ccc(/C(O)=C2\C(=O)C(=O)N(CCCN3CCOCC3)C2c2ccc(C(C)(C)C)cc2)cc1 (stereo unspecified),0.33
Cc1cccc(Nc2nc(-c3ccc(O)c(O)c3)cs2)n1,5.2*
CCOC(=O)c1cc(-c2ccccc2)sc1NC(=O)Nc1ccc(Cl)cc1,-1.7
CCOC(=O)c1sc(SC(C)CC)c(C#N)c1-c1ccc(Cl)cc1 (stereo unspecified),0.13
CCOc1ccc(-c2nc(-c3ccc(Cl)cc3)no2)cc1OCC,3.6*
C#CC(C)(C)NS(=O)(=O)c1cc(Cl)c(Cl)cc1Cl,-0.24
SMILES,Dicer inh
CC(=O)OCC1=C(C(=O)O)N2C(=O)[C@@H](NC(=O)Cc3cccs3)[C@H]2SC1,2.6
O=S(=O)(c1ccc(NC(=S)NC2CCCCC2)cc1)N1CCCCC1,0.42
CNS(=O)(=O)c1ccc2c(c1)Cc1cc(S(=O)(=O)NC)ccc1-2,0.52
COc1ccccc1C1NC(=O)C(=O)/C1=C(\O)c1ccc(Br)cc1 (stereo unspecified),1.3
NC(=O)c1c(NC(=O)c2ccc(Cl)cc2)sc2c1CCCC2,-1.1
O=C(COC(=O)c1ccccc1Cl)c1ccc(Br)cc1,-0.43
O=C(O)c1ccc2nc3ccccc3nc2c1,-1.9
CC(C)n1cc(C(N)=S)c(=O)n(Cc2ccccc2)c1=O,-0.58
Cn1c(/C=C/c2cn(Cc3ccccc3)c3ccccc23)nc2ccccc2c1=O,10
CCCc1nc(-c2ccccn2)[nH]c(=O)c1CC1CC1,0.58
CCc1ccnc(NC(=O)NS(=O)(=O)c2ccc(C)cc2)c1,5.1*
C[C@H](Cc1ccc(O)c(O)c1)[C@@H](C)Cc1ccc(O)c(O)c1,0.3
CCOC(=O)c1cnc2c(-c3ccccc3)c(C(F)(F)F)sc2c1OCC,-0.56
CCOC(=O)c1cnc(C(F)(F)F)nc1N/N=C/c1ccc(Cl)cc1,-1.9
COC(=O)c1ccc2c(c1)C1C=CCC1[C@@H](c1ccc(C(=O)O)cc1)N2 (stereo partly specified),-1.7
Cn1nc2sc3ccccc3n2c(=O)c1=O,-1.5
O=S(=O)(c1ccccc1)c1ccc(S(=O)(=O)N2CCCC2)s1,-0.58
O=C(CSC1=NCCS1)Nc1nc2ccccc2s1,-0.6
O=C(NCc1ccc(C(F)(F)F)cc1)c1cc2ccc3ccccc3c2s1,2.8
O=C1c2c(O)cccc2Cc2cccc(O)c21,0.28
C#Cc1cccc(NC(=O)c2ccccc2)c1,-0.48
Cc1cc2nc(-c3cccc(N)c3C)oc2cc1C,3*
COc1ccccc1C1Nc2cccc3cccc(c23)N1,2.2
CN(C)c1ccc(/C=C/C2=Nc3ccccc3C2(C)C)cc1,-1.1
COc1cc2c(cc1OC)C1=C(C#N)CN(CCc3ccccc3)CN1CC2,1.1
SMILES,Dicer inh
COC(=O)C1C2C=CC3(CN(Cc4ccccc4)C(=O)C13)O2 (stereo unspecified),1.7
O=S(=O)(c1ccc(Cl)c(Cl)c1)c1ccccc1-c1ccccc1,-0.77
Cc1cc(C)c2c(N)c(C(=O)NN)sc2n1,-1.3
CN(C)c1c(F)cc(C(N)=O)cc1F,3.4*
O=[N+]([O-])c1c(N2CCOCC2)ccc2nsnc12,-0.77
COc1ccc(Nc2nc3ccccc3c(=O)s2)cc1,1.9
C(=C/c1nnnn1-c1ccccc1)/Nc1ccccc1,0.33
Cc1ccc(S(=O)(=O)Nc2cc(S(=O)(=O)c3ccc(C)cc3)c(O)c3ncccc23)cc1,-1.3
